# Screening results: PubChem BioAssay, National Center for Advancing Translational Sciences (NCATS)
# Most compounds without a hit are left out; they make up all but 8% or so of the library.
# Coupling enz: qHTS Assay for Inhibitors of Fructose-1,6-bisphosphate Aldolase from Giardia Lamblia: Coupling assay counterscreen; coupling enzyme system counterscreen, AmpLite Red fluorescence; activity change, negative = inhibition, % at 58.2 µM, hits read low; actives 0.67% (n = 290,000); AID 2472, 2010; in the data active means activity change below about -30%
#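 Counterscreen of the coupled detection system alone, without aldolase: glyceraldehyde-3-phosphate coupling enzymes plus AmpLite Red readout. Compounds at 57.5 uM final, 10 min RT preincubation, 20 min RT reaction, fluorescence 525/598 nm.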
# VP16 counter: VP16 counterscreen qHTS for inhibitors of ROR gamma transcriptional activity. AID 2546, 2010. actives 3.5% (n = 310,000). Drosophila S2 Gal4-VP16 UAS-luciferase, luminescence, 20 h. Potency, µM (top dose mostly 53.6 µM), inactives show top-dose activity, negative = inhibition, most hits filed as inhibitors;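 further: Gal4-VP16 expression switched on by copper sulfate through the metallothionein promoter; potency means the concentration at half of the fitted maximal effect; nearly all actives have a fitted effect of over 50% in size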
# TSHR antag: Antagonists of the Thyroid Stimulating Hormone Receptor: HTS campaign; Thyrotropin receptor (Homo sapiens), P16473; TSHR-expressing cells, TSH-stimulated cAMP HTRF, 2 h; hits give low values; activity change, negative = inhibition, % at 11.5 µM; actives 0.2% (n = 330,000);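 active means activity change below a set negative limit, meaning inhibition stronger than a set level, cut at about -70% in these data; inconclusive means activity change between two set negative limits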
#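 TSHR-expressing cells were treated with compounds, then stimulated with TSH at EC80 (4nM final) for 2 hours at 37 deg C. Cellular cAMP was measured by HTRF competition between lysate cAMP and cAMP-d2 for a cryptate-labelled anti-cAMP antibody.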
# RORgamma inh: qHTS for inhibitors of ROR gamma transcriptional activity | Drosophila S2 Gal4-RORgamma UAS-luciferase reporter, 20 h | actives 5.4% (n = 310,000) | Potency, µM (doses to about 53.6 µM), for inactives: at the highest dose activity change, negative = inhibition, most hits filed as inhibitors | AID 2551, 2010; further: potency means the concentration at half of the fitted maximal effect; nearly all actives have a fitted effect of over 60% in size
# Target sequence (P51450 whole entry, looked up, the tested form may be a part): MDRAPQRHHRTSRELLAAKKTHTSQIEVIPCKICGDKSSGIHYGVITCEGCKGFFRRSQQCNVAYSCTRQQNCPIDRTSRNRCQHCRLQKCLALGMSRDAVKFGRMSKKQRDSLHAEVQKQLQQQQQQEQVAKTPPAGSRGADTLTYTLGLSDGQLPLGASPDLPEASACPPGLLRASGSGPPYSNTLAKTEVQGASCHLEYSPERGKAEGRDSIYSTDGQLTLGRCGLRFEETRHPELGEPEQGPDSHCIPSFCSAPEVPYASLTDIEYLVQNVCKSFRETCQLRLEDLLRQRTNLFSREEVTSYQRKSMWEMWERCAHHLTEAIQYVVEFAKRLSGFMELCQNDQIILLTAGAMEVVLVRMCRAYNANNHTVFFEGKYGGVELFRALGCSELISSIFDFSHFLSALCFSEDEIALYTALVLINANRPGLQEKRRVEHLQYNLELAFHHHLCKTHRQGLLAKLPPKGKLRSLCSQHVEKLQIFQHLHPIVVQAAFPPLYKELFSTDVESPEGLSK
#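 Using a luciferase readout, inhibitors were identified by reduced reporter activity in Drosophila cells coexpressing a copper-inducible Gal4–ROR gamma fusion and UAS-driven Photinus luciferase, incubated 20 hr after 700 uM copper sulfate.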
# ELG1 repair inh: qHTS screen for small molecules that inhibit ELG1-dependent DNA repair in human embryonic kidney (HEK293T) cells expressing luciferase-tagged ELG1; HEK293T ELG1-luciferase reporter, luminescence, 16 h; DNA damage induced by 5-fluorouridine; Potency, µM (series often up to 46.1 µM), for inactives: top-dose activity change, negative = inhibition, actives largely listed as inhibitors; actives 2.3% (n = 330,000); further: potency means the concentration at half of the fitted maximal effect; nearly all actives have a fitted effect of over 55% in size
#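 Step one: seed 2,000 cells per well. Step two: pin-transfer compound or DMSO alongside 5-fluorouridine. Step three: incubate 16 hr, 37 °C, 5% CO2. Step four: add ONE-Glo, wait 30 min, read luminescence.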
# An asterisk follows results filed as active; ? = inconclusive; · = no result given; [ ] = dose if it differs, or a comment. Unless noted, the call rests on the fitted dose curve; in most records, active means well fitted curve in the direction sought with a large enough effect; inconclusive means small, poorly fitted or top-dose-only effect, or another doubt; inactive means no such curve, though single readings can be large; an effect the other way counts as inactive or inconclusive. On the % scale 0 is the no-effect control and ±100 the full control effect.
SMILES,Coupling enz,VP16 counter,TSHR antag,RORgamma inh,ELG1 repair inh
O=C(CN1C(=O)CSc2ccc(S(=O)(=O)N3CCOCC3)cc21)NCc1ccc(Cl)cc1,2,-1%,8,13%,-2%
O=C(Nc1cc(S(=O)(=O)N2CCCCC2)ccc1O)c1ccccc1NS(=O)(=O)c1ccc(F)cc1,5,4%,-36,40%,-6%
COc1cc(NC(=O)C(C)Oc2ccccc2)c(OC)cc1NC(=O)c1ccccc1 (stereo unspecified),-3,-9%,-3,39%,15µM*
CC(C)CCOc1ccc(C2(C)NC(=O)NC2=O)cc1 (stereo unspecified),2,0%,25,-42%[1.91 µM],9%
CC(=O)NC(=S)Nc1ccc([N+](=O)[O-])cc1C,3,0%,8,-30%,26%
COc1ccc(N2CCN(C3CCCN(Cc4cccc(OC)c4)C3)CC2)cc1 (stereo unspecified),-1,1%,-17,-11%,-16%
COc1cc(-c2oc3cc(O)cc(O)c3c(=O)c2O)ccc1O,0,-13%,·,3%,·
COc1ccc(CSc2nnnn2-c2ccccc2)cc1,0,4%,-16,?,-4%
O=C(Nc1nnc(C2=COCCO2)o1)c1ccc(S(=O)(=O)N2CCCC2)cc1,8,-7%,22,17%,-20%
Cc1ccc(C(=O)NCC(=O)OCC(=O)Nc2ccc3[nH]c(=O)[nH]c3c2)cc1,·,·,-3,·,-1%
C=CCn1c(-c2cc(OC)c(OC)c(OC)c2)n[nH]c1=S,1,?,-4,?,-1%
Cc1cc(Cl)c(S(=O)(=O)N2CCCCCC2)cc1OCC(=O)NC1CCCCC1,4,-12%,-40,-26%,9.2µM*
N#Cc1ccc(CSc2nnc(-c3cccs3)n2-c2ccccc2)cc1,2,-30%,-8,-1%,21µM*
COc1ccc(CCNC(=O)c2oc3ccccc3c2C)cc1,·,·,-16,·,-4%
CCOC(=O)N1CCN(C(=O)COC(=O)C2CCN(S(=O)(=O)c3c(C)c(C)cc(C)c3C)CC2)CC1,·,·,-5,·,4%
COc1ccc(/C=C/c2c(-c3ccc(OC)cc3)oc(=O)c3cc(OC)c(OC)cc23)cc1,·,·,-5,·,5.8µM*
CCOC(=O)c1sc2nc(C)nc(SCC(=O)N(C)C3CCS(=O)(=O)C3)c2c1C (stereo unspecified),3,-4%,7,13µM*,-15%
CC1CCCCC1NC(=O)CCCn1c(=S)[nH]c2ccsc2c1=O (stereo unspecified),1,?,6,18µM*,10%
O=C(CSc1nnc(CNC(=O)c2ccccc2)o1)NCc1ccccc1Cl,·,-2%,-1,12%,1%
CCOc1ccc(C(=O)COC(=O)c2cc(=O)[nH]c3ccccc23)cc1,·,·,-3,·,?
Cc1cc(C)nc(NC(=S)Nc2cccc(Cl)c2Cl)c1,3,1.8µM*,14,0.4µM*,-16%
CCCc1nc2c(=O)n(C)c(=O)nc-2n(C)n1,-74*,2.8µM*,28,1.4µM*,4.6µM*
C=CCNC(=S)NC(=O)c1oc2ccccc2c1C,6,?,-2,6.3µM*,?
COc1ccc(-n2c(C)nc(=O)c(-c3ccccc3)c2C)cc1,-1,-5%,12,-20%,9%
CCn1c(-c2csc(-c3ccccc3)n2)n[nH]c1=S,1,6.3µM*,·,2.5µM*,·
SMILES,Coupling enz,VP16 counter,TSHR antag,RORgamma inh,ELG1 repair inh
N=c1ccn(Cc2ccc(Cl)cc2)cc1,-1,-15%,32,-35%,5.2µM*
COc1cccc(-c2csc(N3CCN(Cc4ccccc4)CC3)n2)c1,1,?,-12,13µM*,18%
N#CCCn1c(=O)c(-c2ccccc2)nc2cnc(N3CCNCC3)nc21,-1,12%,·,0%,·
Cc1cc(C)n(-c2nc(NC(C)C)nc(NC(C)C)n2)n1,0,2.5µM*,18,0.56µM*,2.9µM*
O=C(NNC(=O)c1ccc(-c2ccccc2)cc1)Nc1ccc(F)cc1F,·,0%,22,?,?
NC(N)=Nc1cc2ccccc2c2ccccc12,-34*,-13%,23,-38%,?
